Assay results taken from PubChem BioAssay (EPA / NIEHS).
Results filed as inconclusive are left out. The source made the active and inactive calls. How the source made its calls: active means hit-call score of the fitted dose curve at least 0.9, where 1 is the maximum; inconclusive means response in the unintended direction; inactive means score below 0.9.

Target: human Peroxisome Proliferator-activated Receptor alpha (PPARa), PPARA (gene 5465) (UniProt Q07869)
Experiment: ATG_PPARa_TRANS: Attagene TRANS-FACTORIAL HepG2 Assay for human Peroxisome Proliferator-activated Receptor alpha (PPARa) (AID 2283001)
Outline: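 Measures transcriptional activity of an exogenous chimeric PPARa-Gal4 protein in transiently transfected HepG2 cells after 24 h dosing. Reporter mRNA quantified via RT-PCR and capillary electrophoresis; DMSO served as negative control.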

Chain of human Peroxisome Proliferator-activated Receptor alpha (PPARa), PPARA (gene 5465) (Q07869 whole entry, looked up): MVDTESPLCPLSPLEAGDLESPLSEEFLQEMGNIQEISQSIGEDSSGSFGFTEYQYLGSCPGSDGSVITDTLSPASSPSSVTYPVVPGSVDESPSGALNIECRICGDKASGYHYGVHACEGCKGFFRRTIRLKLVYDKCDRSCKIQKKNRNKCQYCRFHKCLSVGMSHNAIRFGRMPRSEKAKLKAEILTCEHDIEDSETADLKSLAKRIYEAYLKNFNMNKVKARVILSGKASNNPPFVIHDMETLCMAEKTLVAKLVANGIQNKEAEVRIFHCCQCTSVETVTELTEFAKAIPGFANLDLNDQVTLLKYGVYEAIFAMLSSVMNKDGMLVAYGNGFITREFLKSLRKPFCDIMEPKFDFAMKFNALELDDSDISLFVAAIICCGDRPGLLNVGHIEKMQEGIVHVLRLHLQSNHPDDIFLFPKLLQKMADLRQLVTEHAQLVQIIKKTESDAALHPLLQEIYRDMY

SMILES | outcome
CC(=O)c1ccc2ccccc2c1 | inactive
O=C(O)CS | inactive
CC(CO)c1ccccc1 (centres undefined) | inactive
CC(=O)CC(=O)N(C)C | inactive
Cc1ccccc1S | inactive
COC(=O)c1cccc(C(=O)OC)c1 | inactive
C=C(C)C(=O)OCCN(C)C | inactive
[Cl][Dy]([Cl])[Cl] | inactive
CC(=O)Nc1cc(S(=O)(=O)O)cc2cc(S(=O)(=O)O)c(N=Nc3ccccc3)c(O)c12 | inactive
CC1=CCC(C(C)(C)O)CC1 (centres undefined) | inactive
NC(=O)c1cnccn1 | inactive
CCCCCC1CCC(=O)O1 (centres undefined) | inactive
CC(C)=CCCC(C)=CC(=O)O | inactive
OCCCO | inactive
CCC(C)COC(=O)CC(C)C (centres undefined) | inactive
CCOc1ccc(NC(C)=O)cc1 | inactive
CC(O)COCC(C)O (centres undefined) | inactive
O=S(=O)(O)c1cc(S(=O)(=O)O)c2c(N=Nc3ccccc3)c(O)ccc2c1 | inactive
C=CCCCCCCCCC(=O)OCC | inactive

Target: human Peroxisome Proliferator-activated Receptor delta (PPARd), PPARD (gene 5467) (UniProt Q03181)
Experiment: ATG_PPARd_TRANS: Attagene TRANS-FACTORIAL HepG2 Assay for human Peroxisome Proliferator-activated Receptor delta (PPARd) (AID 2283002)
Outline: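 Fluorescence from capillary electrophoresis of labelled RT-PCR reporter fragments gives the signal; DMSO sets baseline. Cells: HepG2 transiently carrying GAL4-UAS reporter units plus chimeric nuclear receptor-Gal4 proteins, exposed to chemicals for 24 h.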

Chain of human Peroxisome Proliferator-activated Receptor delta (PPARd), PPARD (gene 5467) (Q03181 whole entry, looked up): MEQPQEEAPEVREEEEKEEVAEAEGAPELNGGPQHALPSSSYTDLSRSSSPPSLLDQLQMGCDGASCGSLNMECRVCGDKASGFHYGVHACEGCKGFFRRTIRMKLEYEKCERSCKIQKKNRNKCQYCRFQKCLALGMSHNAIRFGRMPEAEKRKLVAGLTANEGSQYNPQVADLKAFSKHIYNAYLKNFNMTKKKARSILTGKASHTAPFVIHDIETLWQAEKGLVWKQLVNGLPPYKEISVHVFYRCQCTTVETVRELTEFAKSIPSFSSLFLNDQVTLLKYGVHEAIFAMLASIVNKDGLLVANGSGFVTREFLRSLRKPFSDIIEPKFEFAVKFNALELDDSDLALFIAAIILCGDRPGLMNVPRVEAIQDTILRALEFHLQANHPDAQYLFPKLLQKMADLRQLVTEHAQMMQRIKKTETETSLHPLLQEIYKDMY

SMILES | outcome
C1CCCNCC1 | inactive
O=C(O)c1ccc(C(=O)O)c(C(=O)O)c1 | inactive
C=C1CC[C@H]2O[C@]2(C)CC[C@@H]2[C@@H]1CC2(C)C | inactive
CCCCCCCCOC(C)=O | inactive
NC(=O)c1cccnc1 | inactive
O=[N+]([O-])c1cc(N(CCO)CCO)ccc1NCCO | inactive
OC[C@H]1O[C@@H](O[C@H]2[C@H](O)[C@@H](O)[C@H](O)O[C@@H]2CO)[C@H](O)[C@@H](O)[C@H]1O | inactive
NCCN1CCNCC1 | inactive
FC(F)(F)c1ccc(Cl)c(Cl)c1 | inactive
[Na+] | inactive
C=CC(C)CCCC(C)(C)O (centres undefined) | inactive
[Cu+] | inactive
O=C1OCc2ccccc21 | inactive
CCCCCCOC(C)=O | inactive
CC12CCC(C1)C(C)(C)C2O (centres undefined) | inactive
CCOC(=O)CC(C)C | inactive

Target: human Retinoic Acid Receptor beta (RARb), RARB (gene 5915) (UniProt P10826)
Experiment: ATG_RARb_TRANS: Attagene TRANS-FACTORIAL HepG2 Assay for human Retinoic Acid Receptor beta (AID 2283004)
Outline: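 HepG2 cells were transiently transfected with GAL4-UAS reporter units that report activity of exogenous chimeric NR-Gal4 proteins, then exposed to compound for 24 h. Reporter mRNA was quantified by RT-PCR with capillary electrophoresis fluorescence, as gain of signal over DMSO.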

Chain of human Retinoic Acid Receptor beta (RARb), RARB (gene 5915) (P10826 whole entry, looked up): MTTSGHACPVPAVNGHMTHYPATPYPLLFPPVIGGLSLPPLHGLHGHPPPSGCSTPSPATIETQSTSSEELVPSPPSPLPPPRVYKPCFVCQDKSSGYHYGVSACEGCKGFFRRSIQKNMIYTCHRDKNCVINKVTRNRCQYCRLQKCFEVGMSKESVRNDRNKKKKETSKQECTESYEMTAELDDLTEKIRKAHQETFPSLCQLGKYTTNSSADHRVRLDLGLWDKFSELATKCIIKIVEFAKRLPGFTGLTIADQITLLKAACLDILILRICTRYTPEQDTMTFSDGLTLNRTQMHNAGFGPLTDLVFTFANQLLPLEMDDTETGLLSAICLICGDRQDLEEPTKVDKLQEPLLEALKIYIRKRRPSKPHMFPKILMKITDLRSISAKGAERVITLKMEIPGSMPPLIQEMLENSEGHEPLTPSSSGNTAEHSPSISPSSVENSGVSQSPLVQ

SMILES | outcome
OC[C@H]1O[C@@H](O[C@H]2[C@H](O)[C@@H](O)[C@H](O)O[C@@H]2CO)[C@H](O)[C@@H](O)[C@H]1O | inactive
NCCN1CCNCC1 | inactive
[Cu+] | inactive
CC12CCC(C1)C(C)(C)C2O (centres undefined) | inactive

Target: Peroxisome proliferator-activated receptor gamma (Homo sapiens) (UniProt P37231)
Experiment: ATG_PPARg_TRANS: Attagene TRANS-FACTORIAL HepG2 Assay for human Peroxisome Proliferator-activated Receptor-gamma (PPARg) (AID 2283007)
Outline: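 Chimeric NR-Gal4 transactivation is measured in transiently transfected HepG2 cells by reporter mRNA induction at 24 h. Detection uses RT-PCR with fluorescent labelling and capillary electrophoresis; DMSO defines baseline.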

Chain of Peroxisome proliferator-activated receptor gamma (Homo sapiens) (P37231 whole entry, looked up): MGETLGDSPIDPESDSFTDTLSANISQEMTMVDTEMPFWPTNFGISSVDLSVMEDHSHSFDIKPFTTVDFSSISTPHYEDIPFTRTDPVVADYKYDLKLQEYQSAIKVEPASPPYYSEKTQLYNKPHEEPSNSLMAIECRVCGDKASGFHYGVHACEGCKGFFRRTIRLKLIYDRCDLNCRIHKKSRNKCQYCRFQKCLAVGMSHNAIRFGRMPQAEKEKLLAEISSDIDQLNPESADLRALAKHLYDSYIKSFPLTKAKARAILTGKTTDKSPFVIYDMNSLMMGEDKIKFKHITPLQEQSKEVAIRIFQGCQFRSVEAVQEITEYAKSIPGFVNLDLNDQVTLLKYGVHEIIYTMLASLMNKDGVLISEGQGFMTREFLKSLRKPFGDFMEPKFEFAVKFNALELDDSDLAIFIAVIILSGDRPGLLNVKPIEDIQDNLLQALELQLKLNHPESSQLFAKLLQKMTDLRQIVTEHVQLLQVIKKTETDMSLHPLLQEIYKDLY

SMILES | outcome | AC50
CC(=O)c1ccc2ccccc2c1 | inactive | –
C1CCCNCC1 | inactive | –
C=C1CC[C@H]2O[C@]2(C)CC[C@@H]2[C@@H]1CC2(C)C | inactive | –
CCCCCCCCOC(C)=O | inactive | –
NC(=O)c1cccnc1 | inactive | –
Cc1ccccc1S | – | 41.6 µM (active)
OC[C@H]1O[C@@H](O[C@H]2[C@H](O)[C@@H](O)[C@H](O)O[C@@H]2CO)[C@H](O)[C@@H](O)[C@H]1O | inactive | –
NCCN1CCNCC1 | inactive | –
COC(=O)c1cccc(C(=O)OC)c1 | inactive | –
C=C(C)C(=O)OCCN(C)C | inactive | –
CC(=O)Nc1cc(S(=O)(=O)O)cc2cc(S(=O)(=O)O)c(N=Nc3ccccc3)c(O)c12 | inactive | –
CC(C)=CCCC(C)=CC(=O)O | – | 57.3 µM (active)
CCC(C)COC(=O)CC(C)C (centres undefined) | inactive | –
CCOc1ccc(NC(C)=O)cc1 | inactive | –
[Cu+] | inactive | –
CCCCCCOC(C)=O | inactive | –
C=CCCCCCCCCC(=O)OCC | – | 55.9 µM (active)
CCOC(=O)CC(C)C | inactive | –

Target: Nuclear receptor subfamily 1 group I member 2 (Homo sapiens) (UniProt O75469)
Experiment: ATG_PXR_TRANS: Attagene TRANS-FACTORIAL HepG2 Assay for human Pregnane X Receptor (PXR) (AID 2283008)
Outline: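 HepG2 cells transiently transfected with GAL4-UAS reporter units and PXR-Gal4 chimera, exposed 24 h. Reporter mRNA quantified by RT-PCR, fluorescent labelling, HpaI digestion and capillary electrophoresis; gain of signal vs DMSO.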

Chain of Nuclear receptor subfamily 1 group I member 2 (Homo sapiens) (O75469 whole entry, looked up): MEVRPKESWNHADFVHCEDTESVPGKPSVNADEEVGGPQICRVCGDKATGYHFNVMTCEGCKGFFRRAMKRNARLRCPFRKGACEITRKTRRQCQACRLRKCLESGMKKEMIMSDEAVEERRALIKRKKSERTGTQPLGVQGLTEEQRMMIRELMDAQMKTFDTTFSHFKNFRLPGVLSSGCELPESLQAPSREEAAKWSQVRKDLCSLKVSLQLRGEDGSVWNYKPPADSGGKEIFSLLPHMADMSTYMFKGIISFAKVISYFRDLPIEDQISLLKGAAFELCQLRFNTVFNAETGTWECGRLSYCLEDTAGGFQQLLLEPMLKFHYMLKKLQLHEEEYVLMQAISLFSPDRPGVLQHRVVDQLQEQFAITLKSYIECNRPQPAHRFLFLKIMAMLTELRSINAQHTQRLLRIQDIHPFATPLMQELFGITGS

SMILES | outcome
CC(=O)c1ccc2ccccc2c1 | inactive
O=C(O)CS | inactive
C=C1CC[C@H]2O[C@]2(C)CC[C@@H]2[C@@H]1CC2(C)C | inactive
CC(CO)c1ccccc1 (centres undefined) | inactive
CC(=O)CC(=O)N(C)C | inactive
Cc1ccccc1S | inactive
OC[C@H]1O[C@@H](O[C@H]2[C@H](O)[C@@H](O)[C@H](O)O[C@@H]2CO)[C@H](O)[C@@H](O)[C@H]1O | inactive
NCCN1CCNCC1 | inactive
COC(=O)c1cccc(C(=O)OC)c1 | inactive
C=C(C)C(=O)OCCN(C)C | inactive
[Cl][Dy]([Cl])[Cl] | inactive
CC(=O)Nc1cc(S(=O)(=O)O)cc2cc(S(=O)(=O)O)c(N=Nc3ccccc3)c(O)c12 | inactive
CC1=CCC(C(C)(C)O)CC1 (centres undefined) | inactive
NC(=O)c1cnccn1 | inactive
CCCCCC1CCC(=O)O1 (centres undefined) | inactive
CC(C)=CCCC(C)=CC(=O)O | inactive
OCCCO | inactive
CCC(C)COC(=O)CC(C)C (centres undefined) | inactive
CCOc1ccc(NC(C)=O)cc1 | inactive
CC(O)COCC(C)O (centres undefined) | inactive
[Cu+] | inactive
O=S(=O)(O)c1cc(S(=O)(=O)O)c2c(N=Nc3ccccc3)c(O)ccc2c1 | inactive
C=CCCCCCCCCC(=O)OCC | inactive
CC12CCC(C1)C(C)(C)C2O (centres undefined) | inactive
CCOC(=O)CC(C)C | inactive

Target: human Retinoic Acid Receptor gamma (RARg), RARG (gene 5916) (UniProt P13631)
Experiment: ATG_RARg_TRANS: Attagene TRANS-FACTORIAL HepG2 Assay for human Retinoic Acid Receptor gamma (RARg) (AID 2283009)
Outline: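 HepG2, RARg-GAL4 TRANS system, 24 h exposure; reporter mRNA by RT-PCR + CE fluorescence; increase over DMSO.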

Chain of human Retinoic Acid Receptor gamma (RARg), RARG (gene 5916) (P13631 whole entry, looked up): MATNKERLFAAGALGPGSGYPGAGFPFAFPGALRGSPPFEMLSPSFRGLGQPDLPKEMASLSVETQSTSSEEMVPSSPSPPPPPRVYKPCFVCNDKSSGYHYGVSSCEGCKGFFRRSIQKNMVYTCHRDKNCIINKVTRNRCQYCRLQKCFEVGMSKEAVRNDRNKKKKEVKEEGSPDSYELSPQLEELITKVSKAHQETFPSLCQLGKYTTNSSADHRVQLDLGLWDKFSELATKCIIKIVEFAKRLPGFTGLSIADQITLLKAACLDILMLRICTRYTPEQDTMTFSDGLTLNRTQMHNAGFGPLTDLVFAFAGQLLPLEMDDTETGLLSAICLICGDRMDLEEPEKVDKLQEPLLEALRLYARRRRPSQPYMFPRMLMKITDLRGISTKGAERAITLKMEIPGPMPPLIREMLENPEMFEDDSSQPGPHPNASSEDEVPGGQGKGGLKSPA

SMILES | outcome
O=C(O)CS | inactive
NCCN1CCNCC1 | inactive
COC(=O)c1cccc(C(=O)OC)c1 | inactive
C=C(C)C(=O)OCCN(C)C | inactive
CC(=O)Nc1cc(S(=O)(=O)O)cc2cc(S(=O)(=O)O)c(N=Nc3ccccc3)c(O)c12 | inactive
OCCCO | inactive
[Cu+] | inactive
